# The panel holds about 83,000 compounds, 20% with a hit somewhere; the sample as a whole holds those more often.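 48-hour exposure, single concentration, 96-well plates; percent growth endpoint where 0 means no net growth. Active: below 10.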 Unmarked numbers belong to inactive results. Activity calls are given as the source filed them.
# Test system: COLO 205 colon
# Test: NCI-60 one-dose screen, 48 h (100 = growth as untreated, 0 = no growth, -100 = all killed)
# Conditions: 10 µM unless noted
# Protocol: Cells are grown in 96 well plates and exposed to the test compound for 48 hours. Compounds are tested at a single concentration, which is 10^-5 M for most compounds. The reported endpoint is percent growth (GI% or GIPRCNT), where numbers from 0 - 100% represent growth inhibition, and numbers from -100% - 0 represent cell death. For example, a value of 40 represents 60% growth inhibition. A value of 0 means no net growth occurred over the course of the experiment. A value of -40 indicates 40% of cells at the beginning of the experiment died by the end of the experiment. A value of -100 means all cells are dead at the end of the experiment.
# NCI-60 Human Tumor Cell Lines Screen was performed using the standard one-dose NCI protocol, which is described in more detail at https://dtp.cancer.gov/discovery_development/nci-60/default.htm.
# Compounds with GIPRCNT values below 10 were considered active. Activity score was based on GIPRCNT using the following formula: […]
# Score is 0 for GIPRCNT values of 100 or above, 50 for GIPRCNT values of 0, and 100 for GIPRCNT values of -100.
row,SMILES,growth
1,CN1CCN(c2ccc(OC(F)(F)F)c(Nc3ncc4c(n3)-c3c(c(C(N)=O)nn3CCO)CC4)c2)CC1,-15.4% (active)
2,O=C(N/N=C/c1ccc(Cl)cc1)c1cc(-c2cc3ccccc3o2)nn1-c1ccccc1,96.1%
3,O=C(Cn1cncn1)Nc1ccc(-c2nc3ccccc3s2)cc1,107%
4,CCN(CC)Cc1cc(Nc2cc(C(F)(F)F)c(C#N)c3nc4ccccc4n23)ccc1O,-31.4% (active)
5,C[C@@H]1COCCN1c1cc(C2([S@](C)(=N)=O)CC2)nc(-c2ccnc3[nH]ccc23)n1,42.3%
6,O=C1OCC2=C1C(c1cccc(F)c1)c1cc3c(cc1N2CCO)OCCO3 (stereo not given),-5.04% (active)
7,CNC(=O)c1cnc(C)nc1-c1cc(C(C)(C)C)c(O)c(C(C)(C)C)c1,105%
8,CCCCn1c(C)nc2ccc(Nc3nc(N4CCN(C)CC4)nc4nc[nH]c34)cc21,87.9%
9,Cc1cc2c(-c3nc4ccccn4c3N)c(O)c(O)cc2c(O)c1-c1c(C)cc2c(-c3nc4ccccn4c3N)c(O)c(O)cc2c1O,-48.5% (active)
10,C/C=C/C=N/NC(=S)Nc1ccccc1,101%
11,O=C1CC(c2ccc(Cl)cc2)c2ncn(-c3cccc(Cl)c3)c2N1 (stereo not given),97.7%
12,O=C(Nc1cccc([N+](=O)[O-])c1)c1ccc(Cl)c(Cl)c1,89.7%
13,COc1cc(N2CCC(N3CCN(C)CC3)CC2)ccc1Nc1ncnc(Nc2ccccc2S(=O)(=O)C(C)C)n1,99%
14,Cc1c(Cn2c(C)nc3c(C(=O)O)cc(N4CCOCC4)cc32)cccc1C(F)(F)F,108%
15,CCCCN1CCCC[C@@H]1C(=O)N[C@H](C(=O)N(C)[C@H](CCc1nc(C(=O)N[C@@H](Cc2ccccc2)C[C@H](C)C(=O)OC)cs1)C(C)C)C(C)C,63.5%
16,CC(=O)Nc1cccc(-n2c(=O)n(C3CC3)c(=O)c3c(Nc4ccc(I)cc4F)n(C)c(=O)c(C)c32)c1,-12.9% (active)
17,Cc1ccccc1N1C(c2ccccc2)=NNC12C=CC(=O)C=C2Cl (stereo not given),99.3%
18,COc1cc2c(Oc3ccc4[nH]c(C)cc4c3F)ncnc2cc1OCCCN1CCCC1,88.9%
19,Cc1cccc(NC(=O)[C@@H]2c3ccccc3C(=O)N(c3ccc(Cl)cc3)[C@H]2c2ccc(Cl)cc2)n1,30.7%
20,COc1cc(NCCCN)c2ncccc2c1,91.8%

row,SMILES,growth
1,COC(=O)[C@@H](C)CNS(=O)(=O)N(c1cc(C(F)(F)F)cc(C(F)(F)F)c1)C1CCN(Cc2ccc(F)cc2)CC1,-43.2% (active)
2,COC(=O)[C@H](C)NC(=O)[C@@H](OC)[C@@H]1Cc2cc3cc(OC4CC(OC5CC(O)C(O)C(C)O5)C(O)C(C)O4)c(C)c(O)c3c(O)c2C(=O)[C@H]1OC1CC(OC2CC(OC3CC(C)(O)C(O)C(C)O3)C(O)C(C)O2)C(O)C(C)O1 (stereo not given in full),-20.5% (active)
3,C=CC(=O)Nc1cc(Nc2nccc(-c3cn(C)c4ccccc34)n2)c(OC)cc1N(C)CCN(C)C,-81.1% (active)
4,CC1CCC(n2cnc3c(Cl)ncnc32)O1 (stereo not given),104%
5,C=CCCCOC1[C@H](OCc2ccccc2)C(OCc2ccccc2)C(OC)O[C@@H]1CNC(=O)c1cccc(I)c1 (stereo not given in full),36.9%
6,CN1CCN(Cc2ccc(NC(=O)c3[nH]ncc3Nc3ncnc4sc5c(c34)CCCC5)cc2)CC1,-93% (active)
7,CCN1CCN(c2nc(C)cc(N(CCCNc3ccnc4cc(Cl)ccc34)Cc3ccc4c(c3)OCO4)n2)CC1,-78.6% (active)
8,CN1CCC(CNc2ccc3ncc(-c4cccc(OC(F)(F)F)c4)n3n2)CC1,-88.6% (active)
9,C/C(=C(/c1ccc(Cl)cc1)c1ccc(OCCN2CCCCC2)cc1)c1ccccc1,11.8%
10,CC1(/C=N/NC(N)=S)NC(=O)NC1=O (stereo not given),98.7%
11,CCN(CCCOc1ccc2c(Nc3cc(CC(=O)Nc4cccc(F)c4)[nH]n3)ncnc2c1)CCOP(=O)(O)O,-7.95% (active)
12,O=C(Nc1cnn2ccc(N3CCC[C@@H]3c3cc(F)ccc3F)nc12)N1CC[C@H](O)C1,71.6%
13,COc1cc2ncnc3c2cc1OCCCCCN(C)Cc1ccc(Br)cc1N3,51.3%
14,CCN(CC)CCCC(C)Nc1cc(-c2ccc(C(F)(F)F)cc2)c(C#N)c2nc3ccccc3n12 (stereo not given),-44.6% (active)
15,O=C1C=CC2(NN=C(c3ccccc3)N2c2ccc(Cl)cc2)c2cccc(O)c21 (stereo not given),94.5%
16,CCCCCC(=O)OCc1ccc(Cl)c(Cl)c1,106%
17,O=c1sn(-c2cccc3ccccc23)c(=O)n1Cc1ccccc1,89.8%
18,ClCc1ccc(-c2ccc(Cn3cnc4c(Cl)nc(Cl)nc43)cc2)cc1,35.3%
19,C=CCN(/C=C1/C(=O)O[C@H](COC)[C@@]2(C)C1=C(O)C(=O)C1=C2[C@H](OC(C)=O)C[C@]2(C)C(=O)CC[C@@H]12)CC=C,17.7%
20,NC(=O)c1n[nH]n2c1nc(=O)c1c3c(sc12)CCCC3,103%
